T1: UNK ZnF1-3 (human, UniProt Q9C0B0 31-174)
T1 sequence: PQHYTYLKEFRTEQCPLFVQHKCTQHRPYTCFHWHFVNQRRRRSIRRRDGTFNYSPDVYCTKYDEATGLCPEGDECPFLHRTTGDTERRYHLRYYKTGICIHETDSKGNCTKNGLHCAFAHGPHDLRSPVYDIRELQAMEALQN

B1: 186301657_186302230_1024_CDS_ENSG00000090520_ENST00000265028|human|control|control (ssRNA)
RNA: GGGAGUUCUACAGUCCGACGAUCGGAAAUAUGUACCUUGUGACCAUCCAAGUGAGUAAUAUCCAUCUCAAAGCCAACCAGUGACUCAACUAAUGAGAUUGUCACAUUUGUGUACAAAUCAUCUCCUCUCCUUUCAAAUAUUGGCAACAGAGGAUUGAGCAUCA
B2: 12963335_12971236_673_CDS_ENSG00000085415_ENST00000262124|human|control|control (ssRNA)
RNA: GGGAGUUCUACAGUCCGACGAUCAUAUUCAAAAAUCUGAACCUUGGCCAUUGCGUUGGGGCUACUGUCAUCACUUCCUACGGCGAUCAUGGGGGAAUGAGCACGAGAGCUUGAAGGGUUCCAAGAAAUACAACUACAGCUUAGCAACAGAGGAUUGAGCAUCA
B3: chr1:154966221:154966222:+_ENSMUSG00000042751_ENSMUST00000043313|mus_mus|FALSE|FALSE (ssRNA)
RNA: GGGAGUUCUACAGUCCGACGAUCUGCAACUCGAAUGCAGUUUUUAUUGAGUUGACUUCCAUAAAGCAAAUCUCACUCUUAAAUUAGCAGAUAUGAUUUUUUAAAAAAUUAAAAAAAAAAAAGCUUCCUCCUCCCCAUUCCAACCAACAGAGGAUUGAGCAUCA
B4: chr16:67134085:67134086:+_ENSG00000067955_ENST00000412916|hu_hu|FALSE|FALSE (ssRNA)
RNA: GGGAGUUCUACAGUCCGACGAUCCUGAAUUGACUGUGUCAGUUUUUCACCCUUUAAAAUAAUGCCAUUUAAUGAUAAAAUACAUUUUUCAAAAAUUCAGAAAUGUAGUAACAUUUAAUAAAUGUGACCAUGAAAAAUAUUUGUCAACAGAGGAUUGAGCAUCA
B5: chr16:67134085:67134086:+_ENSG00000067955_ENST00000412916|hu_mus|FALSE|FALSE (ssRNA)
RNA: GGGAGUUCUACAGUCCGACGAUCGAAUUGACCAUGUCAGUUUUUAAAAUUUUCUAAAAUAAUGCCAUUUUAUGAUAAAAUACAUUUUUGCAAAAAUUCAGAAAUGUAGUAACAUUUAAUGAAUACGACCACGGAAAGUAUUGUCAACAGAGGAUUGAGCAUCA
B6: chr5:6374476:6374477:-_ENSG00000133398_ENST00000255764|hu_mus|FALSE|FALSE (ssRNA)
RNA: GGGAGUUCUACAGUCCGACGAUCUAGGCUUUUAAAUUUCUUCAUUGUGUCGAUCUUGCCCUUGACUUGCUCGUUUUUAGCUAGAGCCCUCUCCAGGCAUUCUUUGGUGUAGAGCUGGGGAUUCCGACCUUGAUCAAUGUAUUCCAACAGAGGAUUGAGCAUCA
B7: 117884203_117884323_1758_3pUTR_ENSG00000047932_ENST00000052569|human|control|control (ssRNA)
RNA: GGGAGUUCUACAGUCCGACGAUCAAAUUGCUUUACAUGCAAUAGCUAAUUAUGGUCUACCACAGAAAACAGGGUGUUUUAUGCAUUGAGAAUUGUUCACAUGAAGCCCUGAGGUACCCGCCUUUCAUUUAGGCAACAAACAGCCAACAGAGGAUUGAGCAUCA
B8: 48376308_48376428_337_CDS_ENSMUSG00000031558_ENSMUST00000170109|mouse|control|control (ssRNA)
RNA: GGGAGUUCUACAGUCCGACGAUCGGGCACACUGCGCAGUGCCAGCCCAUGACAGUCCACCGUGCUGCCUGAACAGGAGCACUGGGCCGGGCACGCCUGCGGCGCCACCUUGUUCAAGAUCGACAACACUAACCCCAGCGAUAGCAACAGAGGAUUGAGCAUCA
B9: 57609423_57609543_1342_3pUTR_ENSG00000101166_ENST00000355937|human|control|control (ssRNA)
RNA: GGGAGUUCUACAGUCCGACGAUCACUAAGUUACAAAACUUGGGCAAAUCAAUACAGUACUCUUUUAUAAUGAAACCAUACUUUUGUUGGAGUCAUGUUACUUUAGUGAUAAUUUUCACUCCAAAAAUAUUUAAGUACCAAAUCCAACAGAGGAUUGAGCAUCA
B10: chr5:92873050:92873051:-_ENSMUSG00000029426_ENSMUST00000031377|mus_hu|FALSE|FALSE (ssRNA)
RNA: GGGAGUUCUACAGUCCGACGAUCCAGCACCCAACAACAACAAAAUUACUAUACAAGGGUUUAUUAAAUACUUGCUAGACACAUAAAAGAACAAUUUCAGAGCCCACAUGAUUUUAUAAAGCUUAAUGGCCAGCCAUGUCAGCCCAACAGAGGAUUGAGCAUCA
B11: chr7:126859785:126859786:-_ENSMUSG00000030942_ENSMUST00000033236|mus_hu|FALSE|FALSE (ssRNA)
RNA: GGGAGUUCUACAGUCCGACGAUCUAUAUUACACACAAAUGUUAAAAAAAAAAAAAAAAAACAGACAUAAACAAGAAAAUCACAAAAGUACAAAAACUUCACUAAACAAUUCACUUCUAACCUACAUGAUCCACAUUUUUGCAACAACAGAGGAUUGAGCAUCA
B12: chr8:13147844:13147845:+_ENSMUSG00000031446_ENSMUST00000016680|mus_mus|FALSE|FALSE (ssRNA)
RNA: GGGAGUUCUACAGUCCGACGAUCAAUAUUAACAAUUUGUAGACACAAUGAACUUAAAAAUAAGAAGUAGAAAUAGAAAUCUAUUUGGUCUUUCAGAGACCACAUCAUAGAACUCAUAAAUGAAAAUGUACAAAUAUAGAAAUGCAACAGAGGAUUGAGCAUCA
B13: chr1:60041781:60041782:+_ENSMUSG00000041040_ENSMUST00000036540|mus_hu|FALSE|FALSE (ssRNA)
RNA: GGGAGUUCUACAGUCCGACGAUCAAGUUUACAAUAGUAAAGUAAAUGCAGUAGUGGCAAAUUUUCUUUUAUUUUCCUUCACAAAAGAAAAUCUUUAUAACCCAGUCCUAGUCUUGGACAUAGUGAAAGCUAUAAAUUCUGACUCAACAGAGGAUUGAGCAUCA
B14: chr5:92873050:92873051:-_ENSMUSG00000029426_ENSMUST00000031377|mus_hu|motif|central (ssRNA)
RNA: B10 RNA with U75G, A76G
B15: chr5:40767622:40767623:-_ENSG00000132356_ENST00000397128|hu_mus|hu_hu_hu_mus_False|38_48 (ssRNA)
RNA: GGGAGUUCUACAGUCCGACGAUCAUCUUUUAUUGCGGCCCUCUUCAUGGGAUCCACCUGCAGCAUAUGUUUCAAAAGGCUGAUUACAGAAGGAUUUAAAUAUUGAGGGGUAUAAAAGAUCCCAUCACAUAUCUUCUUAAAAAGCAACAGAGGAUUGAGCAUCA
B16: chr16:57153313:57153314:+_ENSMUSG00000022752_ENSMUST00000166897|mus_mus|FALSE|FALSE (ssRNA)
RNA: GGGAGUUCUACAGUCCGACGAUCCAAAAAAAAUUAAAAAGGAUUAAUUGAAUACAAAAGAAGUAUAUUUUACAGCACUUACUAUGUUAAAAACUAACAUACUAUAAAAUACUCACAUAUUAUACAAACAGCUAUAAAAAAACACAACAGAGGAUUGAGCAUCA
B17: chr16:57153313:57153314:+_ENSMUSG00000022752_ENSMUST00000166897|mus_mus|motif|central (ssRNA)
RNA: B16 RNA with U82G, A83G
B18: chr14:102516957:102516958:+_ENSG00000197102_ENST00000360184|hu_hu|FALSE|FALSE (ssRNA)
RNA: GGGAGUUCUACAGUCCGACGAUCAGCUCAGACCUUCCAAAUAUUUUAAAAAUGAAUAAAUGUUAAAUACCAACUUUCACUAUUACAGAAAGGGGCAGCUAGAAAAGUUUACUCUGUGCACAAGACUGCGACACCCCGCUCGUACAACAGAGGAUUGAGCAUCA
B19: chr4:154931852:154931853:+_ENSMUSG00000029064_ENSMUST00000030940|mus_mus|FALSE|FALSE (ssRNA)
RNA: GGGAGUUCUACAGUCCGACGAUCUUUUAUUGUAGUAUUUCCUUUUAAAAUUGGACCAACCCAAAACAAAAUGAAACCAAAAAAACAAAAACAAAACAAAAUAACAAAAUAAACCAAAAACAAUGGCCCCAGAAAAAAUGCACACAACAGAGGAUUGAGCAUCA

The source of these data is PMC12136788.

Where a chain is given by its changes, count along the chain named. Whole data set: some 24,000 sequences, median “enrichment r” near 0.99, cut for the highest 2% near 3.7. Only a selection was taken, and the highest values are over-represented in it overall.

The target in this assay is T1, UNK ZnF1-3. Put plainly: nsRBNS (natural sequence RNA bind-n-seq); RBNS binding buffer (assumed for nsRBNS): 25 mM Tris pH 7.5, 150 mM KCl, 3 mM MgCl2, 0.01% Triton X-100, 500 ug/ml BSA, 20 U/ml SUPERase-In, 4 C; UNK is unkempt and MSI1 is Musashi-1; names of the RNAs are library labels; protein concentration not given here; high values mean tight binding.
As for B1, the binding signal stood at 0.986 enrichment R.
Turning to B2, the binding signal is 2.14 enrichment R.
Take B3: the binding signal was 3.32 enrichment R.
B4 came in with a binding signal of 0.889 enrichment R.
Turning to B5, the binding signal was 4.09 enrichment R.
The molecule B6 returned a binding signal of 0.465 enrichment R.
For the molecule B7, the binding signal came out at 1.15 enrichment R.
B8: the binding signal was determined as 0.634 enrichment R.
For B9, the binding signal is 0.487 enrichment R.
B10 had a binding signal of 3.35 enrichment R.
In turn, B11 yielded a binding signal of 10.5 enrichment R.
In turn, B12 yielded a binding signal of 3.41 enrichment R.
B13 displayed a binding signal of 0.593 enrichment R.
B14 displayed a binding signal of 4.28 enrichment R.
The same measure for B15: 1.64 enrichment R.
In turn, B16 showed a binding signal of 11.1 enrichment R.
Regarding B17, the binding signal worked out at 3.65 enrichment R.
With B18, the binding signal is 3.32 enrichment R.
The same measure for B19: 3.7 enrichment R.
